# According to PubChem BioAssay (EPA / NIEHS):
# Values joined by “and” are separate entries in the source; they are usually repeats but may differ in a detail not shown here. Identical values can stand only once. Active and inactive are the calls of the source. How the source made its calls: active means hit-call score of the fitted dose curve at least 0.9, where 1 is the maximum; inactive means score below 0.9.
# Tests used:
# [1] = read-out: Monocyte Chemoattractant Protein-1 (MCP1), CCL2 (gene 6347); experiment: BSK_IMphg_MCP1: BioMAP Diversity Plus: IMphg Assay for Monocyte Chemoattractant Protein-1 (MCP1) Biomarker Activity (AID 2284253); conditions: primary human endothelial cells with macrophages
# Summary of the method: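 ELISA readout of MCP-1 at 24 hours in IMphg co-cultures of venular endothelial cells and macrophages, normalised to DMSO; parallel cultures stained with sulforhodamine B for overt cytotoxicity.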
# [2] = read-out: Macrophage Inflammatory Protein-1 Alpha (MIP1a), CCL3 (gene 6348); experiment: BSK_IMphg_MIP1a: BioMAP Diversity Plus: IMphg Assay for Macrophage Inflammatory Protein-1 Alpha (MIP1a) Biomarker Activity (AID 2284255); conditions: primary human endothelial cells with macrophages
# Summary of the method: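 MIP-1a protein levels were quantified by ELISA after 24 h treatment of human endothelial cell–macrophage co-cultures, compared with DMSO. Parallel cultures were fixed with TCA and stained with 0.1% SRB to gauge overt cytotoxicity.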
# [3] = read-out: CD69, CD69 (gene 969); experiment: BSK_IMphg_CD69: BioMAP Diversity Plus: IMphg Assay for CD69 Biomarker Activity (AID 2284257); conditions: primary human endothelial cells with macrophages
# Summary of the method: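 Readout is ELISA for CD69 in primary human venular endothelial cell/macrophage co-culture, taken at 24 h post-dosing. SRB staining of parallel cultures gauged overt cytotoxicity; signal increase versus DMSO defined activity.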
# [4] = read-out: Eotaxin 3, CCL26 (gene 10344); experiment: BSK_BF4T_Eotaxin3: BioMAP Diversity Plus: BF4T Assay for Eotaxin 3 Biomarker Activity (AID 2284258); conditions: primary human bronchial epithelial cells with fibroblasts
# Summary of the method: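 ELISA measurement of Eotaxin-3 after 24 h chemical exposure in a bronchial epithelial/dermal fibroblast co-culture, with DMSO as baseline. Parallel SRB staining (0.1% SRB after 10% TCA fixation, 560 nm) flagged overt cytotoxicity.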
# [5] = read-out: Monocyte Chemoattractant Protein-1 (MCP1), CCL2 (gene 6347); experiment: BSK_BF4T_MCP1: BioMAP Diversity Plus: BF4T Assay for Monocyte Chemoattractant Protein-1 (MCP1) Biomarker Activity (AID 2284259); conditions: primary human bronchial epithelial cells with fibroblasts
# Summary of the method: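 MCP-1 ELISA readout taken 24 h after dosing in the BF4T system (bronchial epithelial cells plus dermal fibroblasts). Parallel SRB total-protein staining flagged cytotoxicity; DMSO served as baseline, positive fitting direction.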
# [6] = read-out: Intercellular Adhesion Molecule 1 (ICAM1), ICAM1 (gene 3383); experiment: BSK_BF4T_ICAM1: BioMAP Diversity Plus: BF4T Assay for Intercellular Adhesion Molecule 1 (ICAM1) Biomarker Activity (AID 2284260); conditions: primary human bronchial epithelial cells with fibroblasts
# Summary of the method: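 ICAM-1 levels measured by ELISA after 24 h chemical treatment of bronchial epithelial cell/dermal fibroblast co-cultures, read against DMSO baseline. Overt cytotoxicity checked in parallel cultures by sulforhodamine B staining.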
# [7] = read-out: CD90, THY1 (gene 7070); experiment: BSK_BF4T_CD90: BioMAP Diversity Plus: BF4T Assay for CD90 Biomarker Activity (AID 2284262); conditions: primary human bronchial epithelial cells with fibroblasts
# Summary of the method: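 CD90 levels by ELISA after 24 h treatment of human bronchial epithelial cell/dermal fibroblast cultures, analysed versus DMSO. Overt cytotoxicity checked in parallel cultures by sulforhodamine B staining.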
# [8] = read-out: Interleukin-1 alpha (IL1a), IL1A (gene 3552); experiment: BSK_BF4T_IL1a: BioMAP Diversity Plus: BF4T Assay for Interleukin-1 alpha (IL1a) Biomarker Activity (AID 2284264); conditions: primary human bronchial epithelial cells with fibroblasts
# Summary of the method: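 ELISA read-out of IL-1α from bronchial epithelial cell/dermal fibroblast co-cultures 24 h after compound addition. Increases scored against DMSO negative control. Cytotoxicity monitored by sulforhodamine B staining of parallel cultures.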
# [9] = read-out: KRT18 (gene 3875); experiment: BSK_BF4T_Keratin818: BioMAP Diversity Plus: BF4T Assay for Keratin 818 Biomarker Activity (AID 2284266); conditions: primary human bronchial epithelial cells with fibroblasts
# Summary of the method: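 Keratin 8/18 levels quantified by ELISA after 24 h chemical treatment of bronchial epithelial cell/dermal fibroblast co-cultures, fitted in positive direction relative to DMSO. Parallel SRB staining tracks overt cytotoxicity.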
# [10] = read-out: Matrix Metallopeptidase 1 (MMP1), MMP1 (gene 4312); experiment: BSK_BF4T_MMP1: BioMAP Diversity Plus: BF4T Assay for Matrix Metallopeptidase 1 (MMP1) Biomarker Activity (AID 2284270); conditions: primary human bronchial epithelial cells with fibroblasts
# Summary of the method: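 MMP-1 quantified by ELISA in primary human bronchial epithelial/dermal fibroblast co-cultures, 24 hours post-dosing, with DMSO as baseline; parallel sulforhodamine B staining (560 nm) tracks overt cytotoxicity.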
# [11] = read-out: Matrix Metallopeptidase 3 (MMP3), MMP3 (gene 4314); experiment: BSK_BF4T_MMP3: BioMAP Diversity Plus: BF4T Assay for Matrix Metallopeptidase 3 (MMP3) Biomarker Activity (AID 2284271); conditions: primary human bronchial epithelial cells with fibroblasts
# Summary of the method: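 MMP-3 level read by ELISA after 24 h chemical exposure of bronchial epithelial cell/dermal fibroblast co-cultures, fitted upward relative to DMSO. Parallel cultures stained with 0.1% SRB after TCA fixation gauge overt cytotoxicity.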
# [12] = read-out: Tissue plasminogen activator (tPA), PLAT (gene 5327); experiment: BSK_BF4T_tPA: BioMAP Diversity Plus: BF4T Assay for Tissue plasminogen activator (tPA) Biomarker Activity (AID 2284272); conditions: primary human bronchial epithelial cells with fibroblasts
# Summary of the method: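 tPA level quantified by ELISA at 24 h post-treatment in bronchial epithelial/dermal fibroblast co-cultures, gain of signal scored against DMSO baseline. Parallel cultures stained with 0.1% SRB (560 nm) to flag overt cytotoxicity.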
# [13] = read-out: Plasminogen Activator Inhibitor-1 (PAI1), SERPINE1 (gene 5054); experiment: BSK_BF4T_PAI1: BioMAP Diversity Plus: BF4T Assay for Plasminogen Activator Inhibitor-1 (PAI1) Biomarker Activity (AID 2284273); conditions: primary human bronchial epithelial cells with fibroblasts
# Summary of the method: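 PAI-1 levels quantified by ELISA 24 h post-dosing in bronchial epithelial cell plus dermal fibroblast cultures. Signal gain referenced to DMSO baseline. Sulforhodamine B total-protein staining of parallel wells checked cytotoxicity.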
# [14] = BSK_BF4T_SRB: Viability Assessment in the BioMAP Diversity Plus: BF4T Assay (AID 2284274); conditions: primary human bronchial epithelial cells with fibroblasts
# Summary of the method: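 Cytotoxicity measured as total protein: cells fixed with 10% TCA, stained with 0.1% SRB, read at 560 nm. Bronchial epithelial/dermal fibroblast co-culture, 24 h after dosing, with positive-direction fitting relative to DMSO.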
# [15] = read-out: urokinase Plasminogen Activator (uPA), PLAU (gene 5328); experiment: BSK_BF4T_uPA: BioMAP Diversity Plus: BF4T Assay for urokinase Plasminogen Activator (uPA) Biomarker Activity (AID 2284275); conditions: primary human bronchial epithelial cells with fibroblasts
# Summary of the method: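 uPA levels measured by ELISA at 24 hours in BF4T cultures (bronchial epithelial cells plus dermal fibroblasts) and compared with DMSO; cytotoxicity tracked in parallel cultures by sulforhodamine B staining.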
# [16] = read-out: Matrix Metallopeptidase 9 (MMP9), MMP9 (gene 4318); experiment: BSK_BF4T_MMP9: BioMAP Diversity Plus: BF4T Assay for Matrix Metallopeptidase 9 (MMP9) Biomarker Activity (AID 2284276); conditions: primary human bronchial epithelial cells with fibroblasts
# Summary of the method: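 MMP-9 levels were measured by ELISA after 24 h exposure of bronchial epithelial cell/dermal fibroblast co-cultures, with DMSO as baseline. Parallel cultures were stained with 0.1% SRB after TCA fixation, read at 560 nm, to flag overt cytotoxicity.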
# [17] = read-out: Vascular cell adhesion molecule 1 (VCAM1), VCAM1 (gene 7412); experiment: BSK_IMphg_VCAM1: BioMAP Diversity Plus: IMphg Assay for Vascular cell adhesion molecule 1 (VCAM1) Biomarker Activity (AID 2284286); conditions: primary human endothelial cells with macrophages
# Summary of the method: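 ELISA read-out of VCAM-1 on venular endothelial cell/macrophage co-cultures at 24 h post-treatment, with DMSO as baseline and positive-direction fitting. Parallel sulforhodamine B total-protein staining (560 nm) served as the overt cytotoxicity measure.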
# [18] = read-out: CD40, CD40 (gene 958); experiment: BSK_IMphg_CD40: BioMAP Diversity Plus: IMphg Assay for CD40 Biomarker Activity (AID 2284288); conditions: primary human endothelial cells with macrophages
# Summary of the method: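 ELISA read-out of cell-surface CD40 at 24 h in human venular endothelial cell/macrophage co-cultures. Activity fitted in the positive direction against DMSO; parallel SRB staining (560 nm) gauges overt cytotoxicity.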
# [19] = read-out: E-selectin (Homo sapiens) (UniProt P16581); experiment: BSK_IMphg_ESelectin: BioMAP Diversity Plus: IMphg Assay for Eselectin Biomarker Activity (AID 2284291); conditions: primary human endothelial cells with macrophages
# Summary of the method: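 Analysed against DMSO baseline in the positive fitting direction, this endpoint is an ELISA read of E-selectin. It comes from human venular endothelial cells co-cultured with macrophages, sampled 24 h post-dose.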
# [20] = BSK_IMphg_SRB: Viability Assessment in the BioMAP Diversity Plus: IMphg Assay (AID 2284292); conditions: primary human endothelial cells with macrophages;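 further: measured one day after compound addition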
# Summary of the method: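 SRB viability endpoint: cultures of human endothelial cells plus macrophages fixed with 10% TCA, stained with 0.1% SRB, read at 560 nm 24 h post-dosing. Only gain-of-signal fitted, relative to DMSO.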
# Sequence of E-selectin (Homo sapiens) (P16581 whole entry, looked up): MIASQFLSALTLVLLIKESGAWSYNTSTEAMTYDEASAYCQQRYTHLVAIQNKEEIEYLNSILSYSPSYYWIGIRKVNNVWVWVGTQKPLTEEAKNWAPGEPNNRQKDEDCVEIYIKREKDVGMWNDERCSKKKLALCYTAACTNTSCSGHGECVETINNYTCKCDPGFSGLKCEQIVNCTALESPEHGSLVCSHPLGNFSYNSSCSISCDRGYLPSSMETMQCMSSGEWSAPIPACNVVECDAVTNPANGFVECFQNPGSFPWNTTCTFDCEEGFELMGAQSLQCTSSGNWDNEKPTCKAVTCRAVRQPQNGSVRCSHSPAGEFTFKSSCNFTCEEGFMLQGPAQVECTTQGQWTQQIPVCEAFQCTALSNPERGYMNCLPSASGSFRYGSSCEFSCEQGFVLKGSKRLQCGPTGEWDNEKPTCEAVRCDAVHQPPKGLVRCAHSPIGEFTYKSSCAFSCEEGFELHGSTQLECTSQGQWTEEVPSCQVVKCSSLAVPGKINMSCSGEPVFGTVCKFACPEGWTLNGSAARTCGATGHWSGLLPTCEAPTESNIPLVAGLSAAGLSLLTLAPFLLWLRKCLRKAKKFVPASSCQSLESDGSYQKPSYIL
structure (smiles),measurement,setting,value
OC(C(F)(F)F)(C(F)(F)F)C(O)(C(F)(F)F)C(F)(F)F,AC50,[1],22.4 µM (active) and 22.6 µM (active)
same,AC50,[2],7.09 µM (active) and 53.2 µM (active)
same,AC50,[3],18.7 µM (active) and 24.2 µM (active)
same,AC50,[4],15.7 µM (active) and 8.93 µM (active)
same,outcome,[5],inactive
same,outcome,[6],inactive
same,outcome,[7],inactive
same,outcome,[8],inactive
same,outcome,[9],inactive
same,outcome,[10],inactive
same,outcome,[11],inactive
same,outcome,[12],inactive
same,AC50,[13],14.4 µM (active) and 8.31 µM (active)
same,outcome,[14],inactive
same,outcome,[15],inactive
same,outcome,[16],inactive
same,AC50,[17],23.6 µM (active) and 22.1 µM (active)
same,AC50,[18],23 µM (active) and 21.1 µM (active)
same,AC50,[19],22 µM (active) and 30 µM (active)
same,AC50,[20],34.1 µM (active) and 34.8 µM (active)
